Columns and labels:
Assay in all cases: log2 ratio of Biotin-Ahx-Ub-VS probe labelling (fragment/DMSO); higher = less target engagement (more negative = stronger competition), active = hit call of the paper (q ≤ 0.05, log2 ratio ≤ -1)
Conditions in all cases: compound concentration: 200 uM; treatment time: 3 h
USP19 = target: T1, USP19 (UniProt O94966)
T1 sequence (whole entry): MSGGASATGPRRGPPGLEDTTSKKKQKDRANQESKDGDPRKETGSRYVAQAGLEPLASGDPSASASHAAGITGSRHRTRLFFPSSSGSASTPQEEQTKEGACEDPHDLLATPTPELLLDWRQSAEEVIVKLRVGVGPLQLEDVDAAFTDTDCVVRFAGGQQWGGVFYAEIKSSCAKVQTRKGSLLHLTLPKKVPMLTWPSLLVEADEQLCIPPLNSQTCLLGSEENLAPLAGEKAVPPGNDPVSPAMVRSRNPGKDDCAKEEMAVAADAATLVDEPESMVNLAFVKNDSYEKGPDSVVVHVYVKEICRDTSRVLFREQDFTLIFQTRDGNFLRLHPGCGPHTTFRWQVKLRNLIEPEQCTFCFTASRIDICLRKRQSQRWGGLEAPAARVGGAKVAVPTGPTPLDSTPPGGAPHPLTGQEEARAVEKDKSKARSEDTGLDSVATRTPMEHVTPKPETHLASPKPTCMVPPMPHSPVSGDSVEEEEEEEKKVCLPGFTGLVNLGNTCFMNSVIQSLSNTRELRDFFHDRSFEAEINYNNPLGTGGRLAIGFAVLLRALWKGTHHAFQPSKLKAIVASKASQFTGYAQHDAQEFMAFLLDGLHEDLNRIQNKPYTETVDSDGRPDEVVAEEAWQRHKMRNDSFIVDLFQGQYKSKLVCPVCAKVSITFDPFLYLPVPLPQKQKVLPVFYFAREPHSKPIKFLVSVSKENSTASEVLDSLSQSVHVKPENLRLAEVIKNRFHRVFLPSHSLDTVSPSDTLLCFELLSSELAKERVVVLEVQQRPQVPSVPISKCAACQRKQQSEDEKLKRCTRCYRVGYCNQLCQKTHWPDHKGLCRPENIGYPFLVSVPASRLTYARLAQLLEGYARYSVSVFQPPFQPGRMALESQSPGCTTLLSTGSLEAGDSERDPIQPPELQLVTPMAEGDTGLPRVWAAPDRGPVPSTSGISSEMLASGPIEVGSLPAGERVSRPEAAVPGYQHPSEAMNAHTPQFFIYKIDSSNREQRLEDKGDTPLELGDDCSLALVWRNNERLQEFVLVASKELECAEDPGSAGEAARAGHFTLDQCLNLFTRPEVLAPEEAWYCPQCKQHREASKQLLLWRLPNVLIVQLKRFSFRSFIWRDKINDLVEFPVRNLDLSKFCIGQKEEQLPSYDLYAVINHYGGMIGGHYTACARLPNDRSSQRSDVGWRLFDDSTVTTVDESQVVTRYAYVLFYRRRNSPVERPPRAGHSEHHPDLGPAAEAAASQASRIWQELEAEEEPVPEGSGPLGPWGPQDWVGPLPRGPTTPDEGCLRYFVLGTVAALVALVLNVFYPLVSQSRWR
Procedure, shortened: (§1)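 Each value is an average log2 ratio of fragment to vehicle, tested by unpaired t-test. The underlying Spectronaut label-free quantities were global-median-normalised, and only proteins with ≥2 unique peptides were included. Triplicate HEK293T lysate samples (495 µg) were exposed to fragment at 200 µM or vehicle for 3 h, then to Biotin-Ahx-Ub-VS at 0.5 µM final for 1 h, before NeutrAvidin enrichment of labelled DUBs, LysC and trypsin digestion, and diaPASEF LC-MS/MS.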

USP22 = target: T2, USP22 (UniProt Q9UPT9)
T2 sequence (whole entry): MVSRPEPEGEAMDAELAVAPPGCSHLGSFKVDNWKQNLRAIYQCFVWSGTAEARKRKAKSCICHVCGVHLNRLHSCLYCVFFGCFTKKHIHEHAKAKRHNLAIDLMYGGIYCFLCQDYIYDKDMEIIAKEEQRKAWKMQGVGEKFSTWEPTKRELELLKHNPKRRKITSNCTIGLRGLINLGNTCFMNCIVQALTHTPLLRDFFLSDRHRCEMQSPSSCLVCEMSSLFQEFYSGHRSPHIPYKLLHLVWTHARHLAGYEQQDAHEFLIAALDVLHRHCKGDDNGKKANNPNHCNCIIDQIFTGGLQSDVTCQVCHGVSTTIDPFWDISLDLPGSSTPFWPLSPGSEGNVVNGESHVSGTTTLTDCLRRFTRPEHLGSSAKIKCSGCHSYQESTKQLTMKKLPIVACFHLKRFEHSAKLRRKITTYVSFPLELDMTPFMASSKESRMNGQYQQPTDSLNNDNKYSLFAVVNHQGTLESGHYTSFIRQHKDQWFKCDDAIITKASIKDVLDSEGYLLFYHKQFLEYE
Procedure, shortened: as §1

USP24 = USP24 (UniProt Q9UPU5)
Sequence of USP24 (Q9UPU5 whole entry): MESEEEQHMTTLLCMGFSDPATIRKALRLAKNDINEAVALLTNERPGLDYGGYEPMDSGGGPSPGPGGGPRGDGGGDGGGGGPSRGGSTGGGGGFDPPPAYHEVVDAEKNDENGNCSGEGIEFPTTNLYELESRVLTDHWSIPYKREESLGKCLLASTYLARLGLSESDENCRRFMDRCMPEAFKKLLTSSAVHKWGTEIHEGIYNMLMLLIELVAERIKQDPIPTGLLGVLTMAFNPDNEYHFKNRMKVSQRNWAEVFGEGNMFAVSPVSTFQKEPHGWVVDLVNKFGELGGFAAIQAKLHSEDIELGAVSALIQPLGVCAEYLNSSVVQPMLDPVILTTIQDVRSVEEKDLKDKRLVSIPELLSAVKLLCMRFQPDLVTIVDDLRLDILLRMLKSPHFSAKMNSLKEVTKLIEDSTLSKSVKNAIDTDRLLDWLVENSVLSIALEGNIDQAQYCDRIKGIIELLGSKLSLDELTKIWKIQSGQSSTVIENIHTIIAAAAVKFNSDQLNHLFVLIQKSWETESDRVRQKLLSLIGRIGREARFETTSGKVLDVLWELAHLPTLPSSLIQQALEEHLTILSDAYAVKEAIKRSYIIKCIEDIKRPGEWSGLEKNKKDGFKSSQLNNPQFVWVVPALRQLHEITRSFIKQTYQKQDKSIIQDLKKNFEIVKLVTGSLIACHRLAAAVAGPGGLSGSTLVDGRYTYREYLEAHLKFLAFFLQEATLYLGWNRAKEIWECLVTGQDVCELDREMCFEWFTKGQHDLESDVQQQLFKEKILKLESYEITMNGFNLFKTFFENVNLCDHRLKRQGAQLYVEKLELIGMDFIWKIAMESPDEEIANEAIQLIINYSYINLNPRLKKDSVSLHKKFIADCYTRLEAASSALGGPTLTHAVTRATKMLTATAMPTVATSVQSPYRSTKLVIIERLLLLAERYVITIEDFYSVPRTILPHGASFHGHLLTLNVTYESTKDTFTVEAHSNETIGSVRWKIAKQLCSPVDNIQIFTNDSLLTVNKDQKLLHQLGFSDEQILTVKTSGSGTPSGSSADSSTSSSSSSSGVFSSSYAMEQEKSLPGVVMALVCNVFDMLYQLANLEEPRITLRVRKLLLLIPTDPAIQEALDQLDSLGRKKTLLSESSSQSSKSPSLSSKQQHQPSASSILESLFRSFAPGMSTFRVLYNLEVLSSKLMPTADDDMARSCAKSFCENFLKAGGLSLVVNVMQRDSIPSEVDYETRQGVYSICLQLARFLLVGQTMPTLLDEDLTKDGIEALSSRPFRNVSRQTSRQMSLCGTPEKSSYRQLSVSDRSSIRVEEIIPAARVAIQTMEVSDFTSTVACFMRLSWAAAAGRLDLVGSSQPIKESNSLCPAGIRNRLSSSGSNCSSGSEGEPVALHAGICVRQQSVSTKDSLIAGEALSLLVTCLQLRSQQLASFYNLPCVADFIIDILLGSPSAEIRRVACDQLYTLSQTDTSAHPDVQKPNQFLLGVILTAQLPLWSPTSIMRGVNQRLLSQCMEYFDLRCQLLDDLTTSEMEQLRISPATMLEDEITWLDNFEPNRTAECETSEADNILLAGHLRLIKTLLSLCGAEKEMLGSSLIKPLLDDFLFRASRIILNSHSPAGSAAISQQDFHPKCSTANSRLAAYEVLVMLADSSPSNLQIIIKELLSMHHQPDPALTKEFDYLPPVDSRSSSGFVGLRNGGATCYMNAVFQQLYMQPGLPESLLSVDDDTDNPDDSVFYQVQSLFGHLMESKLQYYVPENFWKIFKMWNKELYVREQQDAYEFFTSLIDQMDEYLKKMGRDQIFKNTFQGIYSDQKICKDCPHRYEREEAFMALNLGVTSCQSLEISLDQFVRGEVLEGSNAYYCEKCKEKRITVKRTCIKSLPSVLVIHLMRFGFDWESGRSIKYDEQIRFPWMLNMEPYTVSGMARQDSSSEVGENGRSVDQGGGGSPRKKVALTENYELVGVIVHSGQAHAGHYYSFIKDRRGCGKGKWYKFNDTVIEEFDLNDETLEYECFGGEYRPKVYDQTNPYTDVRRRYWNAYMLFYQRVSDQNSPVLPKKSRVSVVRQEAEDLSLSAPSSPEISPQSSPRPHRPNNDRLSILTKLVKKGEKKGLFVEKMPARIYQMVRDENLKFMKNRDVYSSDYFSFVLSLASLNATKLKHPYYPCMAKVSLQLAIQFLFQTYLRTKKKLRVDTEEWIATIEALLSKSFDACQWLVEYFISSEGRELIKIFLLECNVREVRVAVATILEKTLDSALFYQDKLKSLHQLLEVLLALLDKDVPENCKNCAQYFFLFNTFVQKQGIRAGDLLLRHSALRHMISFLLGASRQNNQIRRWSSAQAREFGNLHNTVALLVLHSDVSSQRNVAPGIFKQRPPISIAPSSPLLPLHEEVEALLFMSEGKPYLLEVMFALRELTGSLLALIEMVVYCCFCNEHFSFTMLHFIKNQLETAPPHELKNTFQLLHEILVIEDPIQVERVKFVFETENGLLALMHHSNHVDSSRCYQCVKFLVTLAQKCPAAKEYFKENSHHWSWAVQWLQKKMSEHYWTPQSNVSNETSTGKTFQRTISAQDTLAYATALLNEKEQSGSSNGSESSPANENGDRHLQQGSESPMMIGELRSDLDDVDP
Procedure, shortened: as §1

USP25 = target: T3, USP25 (UniProt Q9UHP3)
T3 sequence (whole entry): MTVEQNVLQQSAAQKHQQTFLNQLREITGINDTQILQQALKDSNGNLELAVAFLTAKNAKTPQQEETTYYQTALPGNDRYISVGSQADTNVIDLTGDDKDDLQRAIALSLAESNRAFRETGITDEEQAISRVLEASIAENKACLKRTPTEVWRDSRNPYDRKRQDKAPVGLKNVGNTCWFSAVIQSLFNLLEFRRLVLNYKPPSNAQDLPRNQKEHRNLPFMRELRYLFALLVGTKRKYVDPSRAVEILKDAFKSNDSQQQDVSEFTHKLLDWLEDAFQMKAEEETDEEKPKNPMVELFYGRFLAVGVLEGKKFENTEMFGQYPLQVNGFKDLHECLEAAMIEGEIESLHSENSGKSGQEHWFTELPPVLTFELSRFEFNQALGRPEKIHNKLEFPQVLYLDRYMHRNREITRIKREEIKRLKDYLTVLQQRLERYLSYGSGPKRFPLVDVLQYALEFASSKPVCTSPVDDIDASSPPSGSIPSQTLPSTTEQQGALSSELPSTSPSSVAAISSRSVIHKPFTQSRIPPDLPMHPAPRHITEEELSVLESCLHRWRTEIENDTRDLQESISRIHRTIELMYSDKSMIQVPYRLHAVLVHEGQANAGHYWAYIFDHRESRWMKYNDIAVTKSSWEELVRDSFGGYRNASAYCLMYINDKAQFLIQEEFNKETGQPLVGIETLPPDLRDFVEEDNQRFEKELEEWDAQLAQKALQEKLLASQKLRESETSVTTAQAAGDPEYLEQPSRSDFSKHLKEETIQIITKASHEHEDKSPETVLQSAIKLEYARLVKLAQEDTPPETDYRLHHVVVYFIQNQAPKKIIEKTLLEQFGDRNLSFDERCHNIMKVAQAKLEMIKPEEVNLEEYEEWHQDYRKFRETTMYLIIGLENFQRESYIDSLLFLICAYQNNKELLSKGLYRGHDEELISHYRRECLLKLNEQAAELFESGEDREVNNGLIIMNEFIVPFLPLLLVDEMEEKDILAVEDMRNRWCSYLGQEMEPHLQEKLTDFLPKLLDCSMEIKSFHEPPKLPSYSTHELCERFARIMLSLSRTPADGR
Procedure, shortened: as §1

USP28 = target: T4, USP28 (UniProt Q96RU2)
T4 sequence (whole entry): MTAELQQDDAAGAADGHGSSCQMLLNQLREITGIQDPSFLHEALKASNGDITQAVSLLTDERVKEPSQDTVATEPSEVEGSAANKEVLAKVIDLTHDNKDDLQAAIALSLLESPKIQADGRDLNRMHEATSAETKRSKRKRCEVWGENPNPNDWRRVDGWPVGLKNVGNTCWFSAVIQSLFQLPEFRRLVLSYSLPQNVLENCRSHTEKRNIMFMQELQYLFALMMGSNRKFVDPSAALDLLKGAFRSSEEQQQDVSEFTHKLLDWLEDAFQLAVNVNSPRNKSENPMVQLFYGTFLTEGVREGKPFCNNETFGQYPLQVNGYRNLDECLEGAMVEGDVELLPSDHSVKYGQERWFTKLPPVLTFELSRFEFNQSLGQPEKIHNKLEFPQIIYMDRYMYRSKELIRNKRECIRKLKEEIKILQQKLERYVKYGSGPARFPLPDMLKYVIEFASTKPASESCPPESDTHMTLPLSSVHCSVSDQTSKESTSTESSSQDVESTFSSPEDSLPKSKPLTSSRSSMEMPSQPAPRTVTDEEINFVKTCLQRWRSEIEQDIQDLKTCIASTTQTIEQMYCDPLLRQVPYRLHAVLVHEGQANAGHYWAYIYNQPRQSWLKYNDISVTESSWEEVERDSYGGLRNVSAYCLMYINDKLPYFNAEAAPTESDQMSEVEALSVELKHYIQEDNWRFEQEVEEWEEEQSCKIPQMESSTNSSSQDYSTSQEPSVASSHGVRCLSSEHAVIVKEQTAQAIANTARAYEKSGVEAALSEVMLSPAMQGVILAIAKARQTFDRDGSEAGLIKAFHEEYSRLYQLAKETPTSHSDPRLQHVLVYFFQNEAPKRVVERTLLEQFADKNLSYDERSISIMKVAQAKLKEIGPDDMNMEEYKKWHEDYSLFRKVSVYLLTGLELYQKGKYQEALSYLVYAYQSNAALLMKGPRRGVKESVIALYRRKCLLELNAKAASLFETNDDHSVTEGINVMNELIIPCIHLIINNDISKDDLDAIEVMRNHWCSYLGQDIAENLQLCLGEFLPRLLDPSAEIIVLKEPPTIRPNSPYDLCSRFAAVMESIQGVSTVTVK
Procedure, shortened: as §1

Measured: log2 ratio of Biotin-Ahx-Ub-VS probe labelling

Cc1nc(CNC(=O)CCl)c2ccccn12.Cl
inactive: USP19 -0.106 | USP22 0.0129 | USP24 -0.108 | USP25 -0.0552 | USP28 -0.23
